The list is not random: actives were taken first. Their share in the collection is about 3.4%.
MEKK3 PB1 HTS: modulators of MEKK3-MEK5 PB1 binding, primary screen, biochemical, wildtype MEKK3, multiplex bead flow cytometry, Alexa488-MEK5 | bead-based flow cytometry, Alexa488-MEK5 binding to MEKK3; actives lie on both sides; 0 = blocked by unlabeled MEK5, 100 = vehicle | Mitogen-activated protein kinase kinase kinase 3 (Homo sapiens), Q99759 | 290,000 tested, 1.4% active | binding response (% of control), % at 10 µM;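 active = binding response more than 3 SD above or below the average of its plate-row segment, actives on both sides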;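 also: Alexa488 bead fluorescence after subtracting the streptavidin-only scavenger bead signal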
MEKK2wt PB1 HTS: modulators of MEK5 binding to wildtype MEKK2, primary screen, biochemical, multiplex bead flow cytometry, Alexa488-MEK5; Alexa488-MEK5 binding to MEKK2 WT; actives lie on both sides; binding response (% of control), % at 10 µM; 290,000 tested, 1.1% active; in the data active = binding response below about 67% or above about 130%
ANO1 activ: TMEM16A chloride channel activators or potentiators, primary screen, cell-based, HTS. B-score at 10 µM. AID 623877, 2012. 340,000 tested, 0.3% active. HEK293 TMEM16A/YFP-H148Q/I152L, iodide quench fluorescence; stronger effect = lower value;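 active = fluorescence-ratio B-score plate-corrected deviation score at least 3 library SD below zero, with starting fluorescence score within 5 deviations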;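 also: channel opened by trigger with iodide after compound preincubation; score built on the fluorescence ratio of max minus min over baseline; more negative score means more quench and so TMEM16A activation or potentiation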
Target sequence (Q8BHY3 whole entry, looked up): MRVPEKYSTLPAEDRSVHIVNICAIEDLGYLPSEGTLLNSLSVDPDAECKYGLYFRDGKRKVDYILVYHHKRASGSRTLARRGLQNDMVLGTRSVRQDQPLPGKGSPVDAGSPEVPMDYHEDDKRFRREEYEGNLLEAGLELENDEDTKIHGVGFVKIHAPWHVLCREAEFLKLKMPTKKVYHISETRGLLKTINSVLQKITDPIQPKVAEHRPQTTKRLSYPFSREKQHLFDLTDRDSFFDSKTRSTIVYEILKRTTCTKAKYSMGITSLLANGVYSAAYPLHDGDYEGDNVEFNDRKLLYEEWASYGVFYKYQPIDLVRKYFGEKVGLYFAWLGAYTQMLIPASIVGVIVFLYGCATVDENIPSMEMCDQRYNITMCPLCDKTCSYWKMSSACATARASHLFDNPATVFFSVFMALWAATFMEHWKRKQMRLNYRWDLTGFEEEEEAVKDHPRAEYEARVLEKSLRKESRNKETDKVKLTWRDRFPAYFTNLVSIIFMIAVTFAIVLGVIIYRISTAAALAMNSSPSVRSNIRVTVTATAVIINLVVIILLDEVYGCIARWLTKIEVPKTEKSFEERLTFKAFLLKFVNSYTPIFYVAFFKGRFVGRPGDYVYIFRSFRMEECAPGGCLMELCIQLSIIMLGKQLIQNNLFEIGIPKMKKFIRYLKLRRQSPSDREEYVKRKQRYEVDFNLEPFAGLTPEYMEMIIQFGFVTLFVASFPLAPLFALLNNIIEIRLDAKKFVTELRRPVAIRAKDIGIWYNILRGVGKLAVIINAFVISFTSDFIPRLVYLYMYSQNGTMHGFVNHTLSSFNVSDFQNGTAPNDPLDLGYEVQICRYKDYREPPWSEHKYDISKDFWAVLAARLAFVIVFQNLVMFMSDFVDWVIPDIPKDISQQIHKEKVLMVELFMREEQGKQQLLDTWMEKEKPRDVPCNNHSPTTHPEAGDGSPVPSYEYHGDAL
NTR1 ag: agonists of human NTR1, primary screen, imaging, U2OS cells, beta-arrestin-GFP, high content. Neurotensin receptor type 1 (Homo sapiens), P30989. NTR1-U2OS beta-arrestin-GFP spot imaging, agonist mode. activation, % at 20 µM. 330,000 tested, 0.17% active;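 active = activation at or above 40% of the spot to cytoplasm intensity ratio, with at least 20 cells analyzed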;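 also: 0% = DMSO without peptide and 100% = 100 nM NTR1 peptide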
TMEM16A inh: TMEM16A chloride channel inhibitors, primary screen, cell-based, HTS. AID 588511, 2011. normalized B-score (activity score, 25-100; higher = stronger inhibition) at 10 µM. Anoctamin-1 (Mus musculus), Q8BHY3. HEK293 TMEM16A/YFP iodide influx fluorescence, ionomycin. 310,000 tested, 1.2% active;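 active = ratio plate-corrected score three or more library SD toward inhibition, starting fluorescence score within five deviations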;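 also: score derived from kinetic fluorescence span divided by baseline fluorescence per well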
MEKK2mut PB1 HTS: MEK5 binding signal on mutant MEKK2 PB1, primary screen, biochemical, multiplex bead flow cytometry, Alexa488-MEK5. AID 1530, 2009. 290,000 tested, 0.35% active. percent response, % at 10 µM. Alexa488-MEK5 binding to MEKK2 mutant; in the data active = percent response above about 24%, passing the limit was not always enough
MEKK2wt confirm: modulators of MEK5 binding to wildtype MEKK2, confirmation, biochemical, single concentration, multiplex bead flow cytometry | shares compounds with MEKK3 PB1 HTS | Alexa488-MEK5 binding to MEKK2 WT; actives lie on both sides | binding response (% of control), % at 10 µM | 5,900 tested, 2.4% active | AID 1892, 2009; in the data active = binding response below about 16% or above about 210%; inactive = in between
MEKK2mut-MEK5: mutant MEKK2 PB1-MEK5 binding signal retest – biochemical, single concentration, multiplex bead flow cytometry, confirmation. shares compounds with MEKK3 PB1 HTS. percent response, % at 10 µM. Alexa488-MEK5 binding to MEKK2 mutant. 5,900 tested, 2% active; in the data active = percent response mostly above about 71%, no sharp cut-off; inactive = mostly below about 38%;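 also: higher means compound restores mutant binding toward wildtype level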
MEKK3 confirm: MEKK3 wild-type PB1 binding to MEK5, inhibitors, confirmation, biochemical, bead multiplex flow cytometry, single concentration, wildtype | 5,900 tested, 1.8% active | Alexa488-MEK5 binding to MEKK3; stronger effect = lower value | binding response (% of control), % at 10 µM | shares compounds with MEKK3 PB1 HTS;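 active = binding response below 72% of control, or above a set upper limit, though filed actives all read lower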;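 also: 100% = DMSO only wells and 0% = binding blocked by excess unlabeled MEK5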
An asterisk follows results filed as active; i = inactive; . = no result shown; [ ] = remark or other dose.

SMILES | MEKK3 PB1 HTS | MEKK2wt PB1 HTS | ANO1 activ | NTR1 ag | TMEM16A inh | MEKK2mut PB1 HTS | MEKK2wt confirm | MEKK2mut-MEK5 | MEKK3 confirm
CC(C)CC(=O)NC(=S)Nc1nc(-c2ccccc2)cs1 | 108.0 | 104.0 | i | . | i | -2.0 | . | . | .
Cn1c(=NC(=O)COc2ccccc2)sc2ccccc21 | 74.0*[inhibitor] | 85.0 | i | 0.9 | i | -3.0 | 98.0 | 2.0 | 99.0
O=C(/C=C/c1ccc(Cl)cc1)N(Cc1ccccc1)C1CCS(=O)(=O)C1 (centres undefined) | 100.0 | 116.0 | i | 1.8 | i | 11.0 | . | . | .
Cc1ccc2[nH]c(=O)c(C3=NN(C(=O)CCC(=O)O)C(c4cccs4)C3)c(-c3ccccc3)c2c1 (centres undefined) | 133.0* | 102.0 | i | 0.3 | i | 0.0 | 88.0 | -4.0 | 102.0
COc1ccc(COc2cc(-c3cccc(OC)c3)nc3ccc(NC(=O)c4ccc(C)cc4)cc23)cc1 | 1.0*[inhibitor] | 1.0*[inhibitor] | i | 0.9 | i | -1.0 | 96.0 | -2.0 | 105.0
Cc1ccc2nc(N(CCCN(C)C)C(=O)c3ccc(Br)s3)sc2c1 | 102.0 | 169.0* | i | -1.8 | i | 35.0 | 166.0 | 29.0 | 108.0
Cc1ccc(CNC(=O)CN(C2CCCCC2)S(C)(=O)=O)cc1 | 67.0*[inhibitor] | 55.0*[inhibitor] | . | 1.9 | i | 5.0 | 102.0 | -3.0 | 102.0
COc1ccc(S(=O)(=O)N2CCC(n3cnc4ccccc43)CC2)cc1 | 103.0 | 105.0 | i | -2.2 | i | 4.0 | . | . | .
O=C(CSc1ccc(Cl)cc1)NC1CCCc2ccccc21 (centres undefined) | 106.0 | 108.0 | i | -0.3 | i | 2.0 | . | . | .
CCOC(=O)c1ccc(Nc2nc(N)c3cc(OC)c(OC)cc3n2)cc1 | 113.0 | 141.0* | i | -0.3 | i | 30.0* | 169.0 | 37.0 | 106.0
COc1cc(C(=S)N2CCCCC2)ccc1OCC(=O)N1CCCC1 | 124.0* | 118.0 | i | -0.9 | i | 5.0 | 99.0 | -2.0 | 104.0
CCCCCCCCCCCCCCCC(O)C[N+](C)(C)CCO (centres undefined) | . | . | i | . | . | . | . | . | .
CCN(CC)CCNC(=O)c1ccc(NC(=O)c2cccc(S(=O)(=O)N3c4ccccc4CC3C)c2)cc1 (centres undefined) | 105.0 | 174.0* | i | 2.2 | i | 37.0* | 135.0 | 20.0 | 108.0
O=C(N/N=C/c1ccccc1OCc1ccccc1)c1cccs1 | 108.0 | 105.0 | i | 10.3 | i | -1.0 | . | . | .
CC(=O)CSc1cc(C)nc2c(-c3ccccc3)c(C)nn12 | 129.0* | 122.0 | i | 2.8 | i | 22.0 | 97.0 | 2.0 | 104.0
CCOc1ccc(S(=O)(=O)N2CCC(C(=O)N3CCOCC3)CC2)cc1Cl | 101.0 | 100.0 | i | 1.5 | i | 0.0 | . | . | .
COc1cccc(NC2c3ccccc3C(=O)N2Cc2ccccc2Cl)c1 (centres undefined) | 95.0 | 92.0 | i | 2.2 | i | -4.0 | . | . | .

Source: PubChem (several laboratories)
